Shown are actives, neighbours in structure and some others; about 6.5% of the full set was active somewhere.
LASV entry inh: qHTS for Inhibitors of binding or entry into cells for Lassa Virus. AID 540256, 2011. Potency, µM (titrated, usually from 37.9 µM), inactives show top-dose activity change, negative = inhibition, most hits filed as inhibitors. Lassa virus pseudotype entry inhibition, cell reporter. actives 1.2% (n = 300,000); calls by dose curve; tested in HEK293 cells; also: potency is read from the fitted curve at half-maximal effect; nearly all actives have a fitted effect of over 50% in size
VACV mCherry inh: qHTS for Stage-Specific Inhibitors of Vaccinia Orthopoxvirus: mCherry Reporter Primary qHTS. Vaccinia virus mCherry reporter infection, fluorescence. Potency, µM (doses to about 36.5 µM), for inactives: at the top dose activity change, negative = inhibition, actives largely listed as inhibitors. actives 0.63% (n = 310,000); calls by dose curve; tested in A549 cells; also: potency is read from the fitted curve at half-maximal effect; nearly all actives have a fitted effect of over 35% in size
MARV entry inh: qHTS for inhibitors of binding or entry into cells for Marburg Virus | Marburg virus pseudotyped entry inhibition, cell reporter | Potency, µM (titrated, usually from 37.8 µM), without a hit: at the highest dose activity change, negative = inhibition, actives largely listed as inhibitors | actives 1.8% (n = 300,000); calls by dose curve; tested in HEK293 cells; also: potency is read from the fitted curve at half-maximal effect
HCMV inh: qHTS Assay for inhibitors of the human cytomegalovirus (HCMV); HFF cells, HCMV-luciferase reporter, 72 h; active compounds read low; activity change, negative = inhibition, % at 57.5 µM; actives 4.5% (n = 410,000); AID 1259415, 2018; in the data active = activity change below about -60%; inconclusive = no clear call, values can overlap the other calls; inactive = above about -39%
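Luciferase read-out from HCMV-luciferase-infected HFFs (MOI 1 PFU/cell) 72 h post infection at 37C; compounds added after 16 h cell attachment; activity normalized between buffer-only basal and Salinomycin (10uM) inhibitor controls.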
Vaccinia Venus: qHTS for Stage-Specific Inhibitors of Vaccinia Orthopoxvirus: Venus Reporter Primary qHTS; Potency, µM (series often up to 36.5 µM), without a hit: at the highest dose activity change, negative = inhibition, actives largely listed as inhibitors; actives 0.46% (n = 330,000); Vaccinia virus Venus reporter expression, fluorescence; calls by dose curve; tested in A549 cells; also: potency is read from the fitted curve at half-maximal effect; nearly all actives have a fitted effect of over 30% in size
FMDV inh: High Throughput Screening for Foot and Mouth Disease Virus Antivirals. FMDV antiviral cell-based qHTS. Potency, µM (doses to about 57.9 µM), inactives show at the top dose activity change, negative = inhibition, most hits filed as inhibitors. actives 1.2% (n = 410,000). AID 1159524, 2015; calls by dose curve; tested in HEK293T cells; also: read-out not given here; potency is read from the fitted curve at half-maximal effect; nearly all actives have a fitted effect of over 45% in size
* = called active by the depositor; i = inactive; ? = inconclusive; . = not tested or not shown; [ ] = remark or other dose. % is scaled to controls: 0 for no effect and ±100 for the full control effect.

SMILES	LASV entry inh	VACV mCherry inh	MARV entry inh	HCMV inh	Vaccinia Venus	FMDV inh
O=C(Nc1ccc2nc(SCC(=O)N3CCOCC3)sc2c1)c1ccccc1Cl	3%[46.1 µM]	-20%	14%[46.1 µM]	-83*	-26%	?
COc1cccc(Nc2sc(C(=O)c3ccc4c(c3)OCO4)c(N)c2S(=O)(=O)c2ccccc2)c1	-30%[46.1 µM]	-21%	.	-18	-3%	2%
COc1ccc(S[C@]2(C(=O)N3CCCC3)CC(=O)N(c3ccc4ccccc4c3)[C@@H]2c2ccc(OC)cc2)cc1	.	.	.	22	.	.
CN(C)/C=C(/C(=O)c1ccc(Cl)cc1)S(C)(=O)=O	-5%	-2%	?	-103*	2%	-6%
COc1ccc(OC)c(C2CC(=O)Nc3c2c(=O)n(C)c2ncnn32)c1 (stereo unspecified)	22%[46.1 µM]	-5%	1%[46.1 µM]	8	-7%	12%
COc1cccc(N2CCN(C(=O)c3cnc4c(-c5ccc(F)cc5)c(C)nn4c3C)CC2)c1	4%[46.1 µM]	-6%	.	2	-14%	-13%
COc1ccc(NC(=O)Nc2sc3nc4n(c(=O)c3c2C)CCC(C)CC4)cc1OC (stereo unspecified)	.	-16%	1%[46.1 µM]	?	-8%	-15%
COc1ccc(CCNC(=O)Cc2c(C)c3c(cc(C)c4c(C)coc43)oc2=O)cc1OC	-1%[46.1 µM]	-9%	0%[46.1 µM]	?	-6%	6%
O=C(CCC(=O)N1CCOc2ccc(Cl)cc21)NCCCN1CCC(Cc2ccccc2)CC1	.	11%	.	-75*	-20%	-17%
CC(C)N1C(=O)/C(=C\c2nc3ccccc3c(=O)n2-c2ccccc2)c2ccccc21	?	11µM*	?	-95*	?	18µM*
O=C1CSC(c2cn(-c3ccccc3)nc2-c2cc3ccccc3oc2=O)N1Cc1ccccc1 (stereo unspecified)	11µM*	-6%[1.46 µM]	?	-25	?	-18%
CSc1ccc(/C=c2\s/c(=C\C(=O)C(C)(C)C)n(CC(=O)NCCC3=CCCCC3)c2=O)cc1	.	.	.	-13	.	-20%
CC1NC2(C(=O)N(Cc3ccccc3)c3ccccc32)C2C(=O)N(c3ccccc3)C(=O)C12 (stereo unspecified)	.	i	-2%	-98*	-8%	-7%
CCOc1ccccc1NC(=O)c1nc(SC(C)C)ncc1Cl	27%[46.1 µM]	-3%	-19%[46.1 µM]	21	-2%	?
C#CCOCCOCCOCCNc1nc(N2CCN(C(=O)CCCCCCCCCCNC(=O)[C@H](CCCCN)n3cc(CCCC(=O)O)nn3)CC2)nc(N2CCN(C(=O)CCCCCCCCCCNC(=O)[C@H](CCCN=C(N)N)n3cc(C[C@@H](C)CC)nn3)CC2)n1	.	?	.	.	11µM*	?
COC(=O)[C@]12CCCCC=C1N(Cc1cccc3ccccc13)C(=O)[C@H](CC(=O)NCc1ccccc1)C2	.	-1%	.	26	3%	0%
Oc1ccc(Cl)cc1-c1cc(-c2ccccc2Cl)[nH]n1	-4%	.	-1%	118	.	38%
O=C(C1CCCCC1)N1C[C@H](O)[C@H](n2cc(-c3ccc(F)cc3)nn2)C[C@@H]1c1ccc(Cl)cc1	.	.	7.9µM*	.	.	.
Cc1cn2c(=O)cc(COc3ccc(Cl)cc3)nc2s1	33%[46.1 µM]	-10%	-4%[46.1 µM]	6	-17%	-9%
COc1ccccc1NC(=O)CSc1nnc(NC(=O)C2CC2)s1	-24%	46%	7%[46.1 µM]	38	5%	-12%
N#CC(C#N)=C1C=CC=CN1/C(=C\c1ccco1)C(=O)c1ccc(Br)cc1	?	?	6.3µM*	-97*	?	10µM*
O=C(NCC1COc2ccccc2O1)c1ccc(Cl)c(S(=O)(=O)N2CCCC2)c1 (stereo unspecified)	.	.	.	-69*	.	-22%
CCOC(=O)N1CCN(Cc2nc(N)nc(Nc3ccc(Oc4ccccc4)cc3)n2)CC1	?	.	?	-11	?	32µM*
Cc1nc2ccccc2c(=O)n1NC(=O)Cc1ccc(Br)cc1	?	1.8µM*	-10%	19	-9%	0%
Cc1cccc2cc(CN(CC3CCCO3)C(=O)c3cccc(F)c3)c(N(C)C)nc12 (stereo unspecified)	.	-14%	.	.	3%	-5%
CCC(C)(C)n1nnnc1C(c1cc2ccc(OC)cc2[nH]c1=O)N1CCc2ccccc21 (stereo unspecified)	-14%	.	?	13	.	-14%
CC1(C(=O)NCc2cccc(C(F)(F)F)c2)CCN1Cc1ccc2ccccc2c1 (stereo unspecified)	.	i	.	-72*	-9%	0%
CC(C)(C)c1ccc(-n2ncc3c2CCCC3NC(=O)CCC2=NNC(=O)CC2)cc1 (stereo unspecified)	.	i	.	-76*	-28%	?
